Among all 330,000 compounds or so, about 4,900 (1.5%) were called active. This is one part of a sample in which actives are shown more often than they occur.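 Rule for the calls: active = inhibition above the mean inhibition across the screen plus 3 SD (cut at about 25% in these data); inactive = the rest.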
Biological target: Platelet-activating factor acetylhydrolase (Homo sapiens) (UniProt Q13093)
Assay: pPAFAH enzyme inhibitors, primary screen, biochemical, fluorescence polarization, human (AID 463082);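 note: inhibitors block binding of the rhodamine activity-based probe so polarization drops; 0% = enzyme with DMSO and 100% = wells lacking pPAFAH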
Conditions: recombinant pPAFAH, FP-rhodamine probe fluorescence polarization; at 3.39 µM; hits give high values

Sequence of Platelet-activating factor acetylhydrolase (Homo sapiens) (Q13093 whole entry, looked up): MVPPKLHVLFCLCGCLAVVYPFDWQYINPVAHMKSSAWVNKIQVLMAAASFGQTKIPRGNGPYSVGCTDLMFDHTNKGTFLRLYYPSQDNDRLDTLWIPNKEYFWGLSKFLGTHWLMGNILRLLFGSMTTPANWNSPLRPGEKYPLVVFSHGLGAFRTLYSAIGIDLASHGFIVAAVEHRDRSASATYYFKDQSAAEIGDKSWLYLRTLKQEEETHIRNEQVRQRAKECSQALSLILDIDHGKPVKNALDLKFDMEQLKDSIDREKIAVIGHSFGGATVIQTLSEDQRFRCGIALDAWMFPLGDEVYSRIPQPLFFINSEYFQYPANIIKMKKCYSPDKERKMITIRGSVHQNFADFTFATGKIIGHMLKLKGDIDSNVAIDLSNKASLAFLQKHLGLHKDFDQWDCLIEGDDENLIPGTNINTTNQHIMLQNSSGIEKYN

inhibition, inactive:
Cn1c(NC(=O)c2ccco2)c(-c2ccccc2Cl)c(=O)c2ccccc21 1.1%
Cc1nc(CNS(=O)(=O)c2cc([N+](=O)[O-])ccc2C)cs1 1.89%
CN(C(=O)CC1C(=O)NCCN1Cc1ccc(F)cc1Cl)C1CCCCC1 (stereo unspecified) -3%
C=CCN(N=Nc1cccc([N+](=O)[O-])c1)c1cccc([N+](=O)[O-])c1 9.93%
O=C1c2ccccc2NC(c2ccc(-c3cccc(Cl)c3)o2)N1O (stereo unspecified) 7.56%
Cc1cccc(C)c1NC(=O)CCS(=O)(=O)c1cccc2nsnc12 -6.43%
Cc1ccc2nc(SCC(=O)Nc3cccc4ccccc34)nc(=O)n2c1 3.47%
COc1ccc(S(=O)(=O)N(C)CC(=O)N2CCCC2)cc1 -1%
COc1ccccc1OCc1nnc(SCC(N)=O)n1-c1ccccc1 -7.86%
COc1ccc(C2=NN(c3nc4ccccc4s3)C(=O)C2)cc1 10.8%
Cc1noc(C)c1NC(=O)Nc1ccc2c(c1)C(=O)N([C@H](C)CO)C[C@H](C)[C@@H](CN(C)C(=O)Nc1ccc(C(F)(F)F)cc1)O2 -10.3%
Cc1cc(C)c(C(=O)CSc2nc(C)cc(=O)[nH]2)c(C)c1 8.8%
O=C(COC(=O)c1ccc(F)cc1)Nc1ccc2c(c1)OCO2 9.5%
O=S(=O)(Nc1ncnc2sccc12)c1cccc(F)c1 12.2%
O=[N+]([O-])c1ccc(N2CCN(S(=O)(=O)c3ccccc3)CC2)cc1N1CCc2ccccc2C1 -4.15%
O=C(CSc1ncnc2sccc12)NC1CCS(=O)(=O)C1 (stereo unspecified) 4.85%
COCCN1C=C2C(=O)C(C)(OC(=O)C3CCCC3)C(=O)C=C2C=C1c1ccsc1 (stereo unspecified) 5.4%
CCCN(CC(=O)Nc1ccccc1C)C(=O)c1ccc2[nH]c3c(c2c1)CC(C)CC3 (stereo unspecified) 2.57%
CCOc1cc(C(=O)N2CCc3cc(OC)c(OC)cc3C2)ccc1OC(F)F 11%
N#CC(Cc1cc2ccccc2n1S(=O)(=O)c1ccccc1)OCc1ccccc1 (stereo unspecified) 3.57%
O=C1NN(c2ccccc2)C(=O)/C1=C/c1ccc(-c2cccc(C(=O)O)c2)o1 18.6%
CN(Cc1cccs1)C(=O)CN1C(=O)c2ccccc2S1(=O)=O 4.08%
CCc1ccc(CN(C)Cc2nc(Cc3ccccc3)no2)nc1 1.77%
CCCn1nc(C(=O)OCc2nc(N)nc(Nc3ccccc3C)n2)c2ccccc2c1=O -2.36%
Cc1ccc(S(=O)(=O)N2CCN(CC(=O)N/N=C/c3cc([N+](=O)[O-])ccc3Cl)CC2)cc1 3.66%
CCC(=O)NC(=Nc1nc2ccccc2s1)NC(=O)CC 1.11%
CCCCN1C(=O)/C(=C2/Sc3ccc(Cl)cc3N2CC)SC1=S 3.72%
CCCCOc1ccc(NC(=O)[C@@H]2CCCN2C(=O)C2CCN(S(=O)(=O)c3ccc(C)cc3)CC2)cc1 11.9%
O=C(Nc1ccc(Br)cc1)c1cc(S(=O)(=O)Nc2ccccn2)ccc1Cl 4.67%
Cc1noc(C)c1C(=O)OC(C)C(=O)Nc1ccc2c(c1)OCO2 (stereo unspecified) 1.18%
CC[C@]12c3[nH]c4cc(CCC(=O)N(C)C)ccc4c3CCN1C(=O)[C@@H](CC(=O)NCC13CC4CC(CC(C4)C1)C3)C[C@@H]2C(=O)N1CCN(C(=O)C2CC2)CC1 1.87%
Cn1ncc(N2CCN(S(=O)(=O)c3ccc(Br)cc3)CC2)c(Cl)c1=O -5.38%
COc1ccc(CN2C(CC(=O)Nc3cccnc3)c3ccc(C(F)(F)F)cc3S2(=O)=O)cc1 (stereo unspecified) 6.11%
Cc1ccc(-c2nn(-c3ccccc3)cc2/C=C/C(=O)Nc2cccc(S(N)(=O)=O)c2)cc1 -54.5%
OCCCC1CCCCN1Cc1nc(Cc2ccccc2Cl)no1 (stereo unspecified) -2.08%
CC(C)c1nc(CNC(=O)CC2C(=O)NCCN2Cc2cccc(F)c2F)cs1 (stereo unspecified) 3.46%
COc1ccccc1C(=O)NC(=S)Nc1ccccc1N1CCCCC1 5.28%
CCC(C(=O)OCC(=O)Nc1ccc(C(=O)Nc2ccc(OC)cc2)cc1)c1ccccc1 (stereo unspecified) 2.28%
CC(Oc1cc2oc(=O)c3c(c2cc1Cl)CCCC3)C(=O)NCc1ccncc1 (stereo unspecified) 7.32%
CCOC(=O)C(C)Oc1cccc2c(=O)n(CC(=O)NCCc3ccc(OC)c(OC)c3)ccc12 (stereo unspecified) 0.87%
CCOC(=O)CNC(=O)CSc1ncccc1-c1nc2ccccc2[nH]1 3.09%
O=C(Nc1ccc(F)cc1)N1CCN(c2ccc(F)cc2)CC1 -4.2%
CC(=O)c1ccc(NC(=O)CCc2nnc3ccc(NCc4ccco4)nn23)cc1 -0.96%
COc1ccc(CCNC(=O)Cc2ccc(C)cc2)cc1OC 0.86%
COc1ccc(-n2cnnc2SCC(=O)Nc2cccc(S(N)(=O)=O)c2)cc1 3.84%
Cc1ccc(S(=O)(=O)N2CCN(C(=O)COC(=O)CNC(=O)c3ccc(C(C)(C)C)cc3)CC2)c(C)c1 18%
CCOC(=O)c1cc(C#N)c(N2CCCCC2)nc1-c1ccccc1 4.27%

inhibition, active:
O=C(N/N=C/c1cccnc1)c1cc2ccccc2cc1O 58%
O=C(/C=C/c1cccs1)c1cc(Cl)ccc1OC(=O)N1CCOCC1 42.8%
Oc1cccc(/C=N/Nc2ccc(Cl)nn2)c1O 54.6%
Cc1ccc(NS(=O)(=O)c2ccc(N/N=C/c3ccccc3OCC(=O)O)c([N+](=O)[O-])c2)c(C)c1 88.4%
CN(C)[C@@H]1C(=O)C(C(N)=O)=C(O)[C@@]2(O)C(=O)C3=C(O)c4c(O)ccc(Cl)c4[C@@H](O)[C@H]3C[C@@H]12 49.4%
Cc1cc(F)ccc1S(=O)(=O)Nc1ncnc2scc(-c3ccc(F)cc3)c12 30.3%
Cc1cccc(C)c1Nc1nnc(SCC(=O)Nc2sccc2C#N)s1 27.6%
CCOC(=O)c1c(C)oc2cc(Sc3ccccc3)c(O)c(O)c12 27.6%
COc1cc(C2CC(=O)N3CN(Cc4ccccc4)CSC3=C2C#N)ccc1OCc1ccccc1 (stereo unspecified) 35.3%
O=C(CCC1CCCCC1)Nc1cc(C(F)(F)F)ccc1N1CCOCC1 37.1%
Cc1ccc(NC(=O)c2c(NC(=O)CCC(=O)O)sc3c2CCCCC3)cc1 24.6%
Cc1coc2c(O)cc3c(c12)OC1(N2CCCCC2)C(=O)NCCCC31 (stereo unspecified) 27.6%
O=C(COC(=O)CNS(=O)(=O)c1ccc(F)c(F)c1F)NC1CCCC1 29.2%
COc1ccc(NS(=O)(=O)c2ccc(O)c(C(=O)OCC(=O)NC3CCCCC3)c2)cc1 26.9%

Source: PubChem BioAssay AID463082 (The Scripps Research Institute Molecular Screening Center, 2010)
